Our source for the growth inhibition values is PubChem BioAssay (NCI).

Each structure is given as a SMILES string. “And” between values parts separate entries of the source, which are not always exact repeats. Equal values may be shown once. This is part of a sample that, as a whole, favours compounds with a hit. Of some 79,000 tested, about 15% had one in any assay. A number with no mark means an inactive call. The source made the active and inactive calls. Rule as the data show it: active = growth inhibition above about 70%; inactive = the rest.

Assay [1] is described as follows: NCI Yeast Anticancer Drug Screen. Data for the rad50 strain (AID 155).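 Also: 0% = growth of vehicle-only cultures of the same strain.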 Conditions: S. cerevisiae rad50 strain growth inhibition; at 50.0 µM; stronger effect = higher value. The method, boiled down:
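Relative growth inhibition (compound vs vehicle) was measured in yeast with a defined repair-gene alteration.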

Assay [2] is described as follows: NCI Yeast Anticancer Drug Screen. Data for the mec2-1 strain (AID 157). The conditions noted are these: S. cerevisiae mec2-1 strain, at 50.0 µM, stronger effect = higher value. The method, boiled down:
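Growth inhibition is read against vehicle-treated controls after compound exposure of the mec2-1 yeast strain, which is defective in DNA damage repair or cell cycle control.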

A short description of assay [3]: NCI Yeast Anticancer Drug Screen. Data for the sgs1 mgt1 strain (AID 161).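 Also: 0% = growth of cultures given vehicle only.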 Conditions: S. cerevisiae sgs1 mgt1 strain, at 50.0 µM, stronger effect = higher value. In outline:
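Percent growth inhibition was derived by comparing compound-exposed mutant yeast with vehicle-exposed cultures. The strain carries alterations in DNA damage repair.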

Assay [4] can be described thus: NCI Yeast Anticancer Drug Screen. Data for the cln2 rad14 strain (AID 165).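 Also: 0% = growth equal to vehicle treated cultures.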 The conditions noted are these: S. cerevisiae cln2 rad14 strain, at 50.0 µM, stronger effect = higher value. In outline:
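Growth inhibition, relative to vehicle-treated controls, is the read-out. The test organism is a yeast strain with defined genetic alterations, cln2 rad14.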

A short description of assay [5]: NCI Yeast Anticancer Drug Screen. Data for the bub3 strain (AID 167). Conditions: S. cerevisiae bub3 mutant strain, at 50.0 µM, stronger effect = higher value. The method, boiled down:
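Screening used yeast with an engineered genetic alteration affecting cell cycle control. Compound-exposed cultures were compared with vehicle cultures, and reduced growth was taken as inhibition.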

The nature of assay [6]: NCI Yeast Anticancer Drug Screen. Data for the mlh1 rad18 strain (AID 175). The conditions noted are these: S. cerevisiae mlh1 rad18 strain growth inhibition; at 50.0 µM; stronger effect = higher value. In outline:
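Cells of a genetically altered yeast strain, deficient in DNA damage repair, were treated with compound. Their growth was then compared with that of vehicle-treated cultures to give inhibition.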

Turning to `C[Si](C)(OC(=O)N(CCCl)CCCl)O[Si](C)(C)OC(=O)N(CCCl)CCCl`, the growth inhibition in assay [1] is 14.8%; in assay [2], 1.05%; in assay [3] it was -33.6%; in assay [4] it was -11.4%; in assay [5] it was -31%; in assay [6] it was -45.6%.
In the case of `CCC1(CC)C(=O)NC(=O)N(C)C1=O`, the growth inhibition in assay [1] was 33.4%; in assay [2] it was 10.2%; in assay [3], 31.5%; in assay [4], 28.8%; in assay [5], 8.25%; in assay [6] it was 24.7%.
`Cc1cc(C)[n+](CCc2ccccc2)c(C)c1`: the growth inhibition in assay [1] was 5.15%; in assay [2], 2.55%; in assay [3], -3.25%; in assay [4] it was -6.3%; in assay [5], 2.4%; in assay [6], 4.25%.
Take `C=C(C)C(=O)OCC12CCC(C)=CC1OC1C(=O)C(OC(=O)C(=C)C)C2(C)C12CO2` (stereo not given): the growth inhibition in assay [1] was 8.55%; in assay [2], 19.9%; in assay [3], -1.15%; in assay [4] it was 2.75%; in assay [5] it was -10.1%; in assay [6], -34%.
On to `CCOC(=O)C1C(=O)C(C(=O)OCC)C2c3ccccc3-c3ccccc3C1N2C` (stereo not given), for which the growth inhibition in assay [1] is 29.8%; in assay [2], 7.25%; in assay [3] it was 35.2%; in assay [4] it was -7.35%; in assay [5], 8.7%; in assay [6] it was 15.7%.
As for `CCOC(CP(=O)(OCC)OCC)OCC`, the growth inhibition in assay [1] was -13.2% and 8.45%; in assay [2], -26.2% and -14.3%; in assay [3], -16.2% and 4.65%; in assay [4], 16.2% and 15.7%; in assay [5], 3.65% and 6.5%; in assay [6], -25.4% and 14.4%.
`FC(F)(F)C1(F)N(Cc2ccccc2)C1(F)C(F)(F)F` (stereo not given): the growth inhibition in assay [1] is 9.1%; in assay [2], -7.5%; in assay [3] it was -10.3%; in assay [4], -6.65%; in assay [5], 7%; in assay [6] it was -9.95%.
With `O=C(O)c1ccccc1`, the growth inhibition in assay [1] is -11.1% and -31.2%; in assay [2], -0.2% and -17.9%; in assay [3], -14.8% and 33.1%; in assay [4], -10.7% and -12%; in assay [5], -20.5% and -3.8%; in assay [6] it was -38.4% and 10.8%.
For `NC(=O)c1ccc(NN=O)nc1`, the growth inhibition in assay [1] was -10.4%; in assay [2], 0.9%; in assay [3] it was 1.1%; in assay [4], -9.85%; in assay [5], -2.85%; in assay [6] it was -2.5%.
Regarding `Cc1c([N+](=O)[O-])cc(C(C)(C)C)c(O)c1[N+](=O)[O-]`, the growth inhibition is 60.6% in assay [1]; 63.1% in assay [2]; 72.2% (active) in assay [3]; 43.5% in assay [4]; 27.1% in assay [5]; 70.6% (active) in assay [6].
On to `CC(=O)NC(Cc1ccc(N(CCCl)CCCl)cc1)C(=O)NC(CC(C)C)C(=O)O` (stereo not given), for which the growth inhibition in assay [1] was 2.85%; in assay [2] it was 22.6%; in assay [3], -4.15%; in assay [4], 5.75%; in assay [5], 2.7%; in assay [6] it was 21.7%.
On to `CC(C(=O)O)C(Br)C(=O)O` (stereo not given), for which the growth inhibition in assay [1] was -9%; in assay [2], -8.7%; in assay [3] it was 1.7%; in assay [4] it was 3.55%; in assay [5], 5.85%; in assay [6] it was 9.7%.
With `[Br][Ni][Br].c1ccc([PH+](CC[PH+](c2ccccc2)c2ccccc2)c2ccccc2)cc1`, the growth inhibition in assay [1] was -36.1%; in assay [2], -7.15%; in assay [3], -23.8%; in assay [4] it was 32.2%; in assay [5] it was 8.9%; in assay [6], 0.9%.
Regarding `[Cl][Ni][Cl].[NH-]C1CCCCC1[NH-].[NH-]C1CCCCC1[NH-]` (stereo not given), the growth inhibition in assay [1] was -22.9%; in assay [2], -6.45%; in assay [3] it was 0.85%; in assay [4], -18.6%; in assay [5] it was 11.8%; in assay [6], -1.85%.
Consider `COc1nc2ccccc2nc1N1CC1`, for which the growth inhibition in assay [1] is -3.25%; in assay [2], -31%; in assay [3], -15%; in assay [4], 6.9%; in assay [5], -24.6%; in assay [6] it was -1.65%.
Turning to `O=C(O)c1cc(I)cc(I)c1I`, the growth inhibition in assay [1] is -5.55%; in assay [2], -16.1%; in assay [3], -34.5%; in assay [4], -70.2%; in assay [5], 1.25%; in assay [6], 12.7%.
With `CCCCCCCCCCCCCCCCCCC[As](=O)(O)CCCCCCCCCCCCCCCCCCC`, the growth inhibition in assay [1] is 46.2%; in assay [2], 19.2%; in assay [3] it was 23.4%; in assay [4], -2.2%; in assay [5], 13.4%; in assay [6], 30.4%.
For `COC(=O)c1ccccc1NP(=O)(O)Oc1ccccc1` (tested in a mixture with another compound), the growth inhibition is 9.7% in assay [1]; -4.05% in assay [2]; 11.5% in assay [3]; -32.5% in assay [4]; -2.7% in assay [5]; -11.9% in assay [6].
In the case of `O=C(CF)[O][Sb]([O]C(=O)CF)([c]1ccccc1)([c]1ccccc1)[c]1ccccc1`, the growth inhibition in assay [1] was 9.8%; in assay [2], 19.9%; in assay [3], 23.8%; in assay [4], -18.6%; in assay [5] it was 16.2%; in assay [6], 33.8%.
`CC(=O)OCCCn1nc(COC(N)=O)c2c1CC(C)CC2=O` (stereo not given): the growth inhibition in assay [1] was 1%; in assay [2], -11.3%; in assay [3] it was -8.25%; in assay [4], -4.35%; in assay [5], -14.8%; in assay [6], 3.65%.
